PubChem BioAssay AID743266 (National Center for Advancing Translational Sciences (NCATS), 2014)
The whole screen tested about 410,000 compounds, of which about 310 (0.076%) were called active. Inconclusive results (about 2%) are left out. This excerpt belongs to a sample that is enriched for actives. Values without a mark were called inactive. Calls follow the shape of the dose curve; as a rule, active = well fitted activation curve with a large enough effect; inconclusive = small, poorly fitted or top-dose-only effect, or another doubt; inactive = no such curve, though single readings can be large or run the other way.

target: Parathyroid hormone/parathyroid hormone-related peptide receptor (Homo sapiens) (UniProt Q03431); experiment: qHTS for PTHR1 Agonists: Primary Screen; details: HEK293 GP2 PTHR1 cells, GloSensor cAMP luminescence, 1 h; series mostly up to 115 µM; activation: at the top concentration; also: nearly all actives have a fitted effect of over 55% in size
Sequence (Q03431 whole entry, looked up): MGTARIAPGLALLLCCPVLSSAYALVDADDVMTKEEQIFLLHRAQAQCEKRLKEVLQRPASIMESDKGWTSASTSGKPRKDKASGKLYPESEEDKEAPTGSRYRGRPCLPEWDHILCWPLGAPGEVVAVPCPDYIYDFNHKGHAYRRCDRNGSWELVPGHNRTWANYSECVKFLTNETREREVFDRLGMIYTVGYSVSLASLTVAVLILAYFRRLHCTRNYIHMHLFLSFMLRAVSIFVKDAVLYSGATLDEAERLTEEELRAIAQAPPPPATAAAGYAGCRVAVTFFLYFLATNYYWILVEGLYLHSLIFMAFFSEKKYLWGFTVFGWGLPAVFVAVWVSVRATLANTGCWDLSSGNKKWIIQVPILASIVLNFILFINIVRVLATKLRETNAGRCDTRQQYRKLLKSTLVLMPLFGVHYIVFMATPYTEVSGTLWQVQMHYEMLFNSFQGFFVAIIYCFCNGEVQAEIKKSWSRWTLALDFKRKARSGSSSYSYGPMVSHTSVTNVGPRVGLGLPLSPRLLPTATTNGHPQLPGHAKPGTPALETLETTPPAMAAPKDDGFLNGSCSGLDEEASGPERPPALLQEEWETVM
Description: The goal of the proposed studies is to discover new compounds that act as potent agonists on the parathyroid hormone receptor type-1 (PTHR1). The PTHR1 plays critical roles in maintaining blood calcium and phosphate levels, as well as in controlling bone remodeling. PTHR1 agonists could thus be useful for treating diseases such as hypoparathyroidism and osteoporosis. In the former disease, an agonist drug would help maintain normal blood calcium and phosphate levels under conditions of parathyroid hormone deficiency. In the latter disease, an agonist drug would stimulate new bone formation and thus reduce the risk of fracture, under conditions of bone fragility, as occurs in aging.
To that end, we performed a quantitative high-throughput screening (qHTS) of the Molecular Libraries Probe Centers Network (MLPCN) compound libraries at the NIH Chemical Genomics Center (NCGC) for the parathyroid hormone receptor type-1 (PTHR1) using a unique HEK-293-derived cell line (GP2) that expresses the PTHR1 and a glosensor cAMP reporter construct.
NIH Molecular Libraries Probe Production Centers Network [MLPCN]
NIH Chemical Genomics Center [NCGC]
Assay Submitter (PI): Thomas Gardella, Massachusetts General Hospital
4 microL are dispensed into a 1536-well micro plate to yield 3,000 cells/well. The plates are then incubated overnight, after which 4 microL of 0.5 mM of BIoTium Luciferin plus 0.5 mM IBMX are added. They are then incubated at 37 degree for one hour before 23 nL of compounds are added through pinning and then incubated at 37 degree again for another hour. After the plates are kept at room temperature for 15 min before they are read on the ViewLux to measure luminescence.
Potency is read from the fitted curve at half-maximal effect.

| Compound | activation | outcome | Potency |
| --- | --- | --- | --- |
| CCN(CC)S(=O)(=O)c1ccc2c(c1)c(=O)c(C(=O)N1CCN(c3cccc(Cl)c3)CC1)cn2C | -8.06% |  |  |
| COC(=O)c1cc2occc2n1Cc1nc(-c2ccc(C)cc2)oc1C | -6.46% |  |  |
| CC1=C(c2ccc(C)c(C)c2)S(=O)(=O)NC1=NCc1ccccc1Cl | -38.2% |  |  |
| CC(=O)c1ccc(N2CCN(c3nc4c(S(=O)(=O)c5ccccc5)nnn4c4ccc(Cl)cc34)CC2)cc1 | -11.3% |  |  |
| COc1ccc(-c2noc(CCC(=O)N(C)c3ccccc3C)n2)cc1 | -19.3% |  |  |
| Cc1ccc(CCNC(=O)C2CCN(c3nnc(-n4cccc4CNc4ccc(C)cc4)s3)CC2)cc1 | 1.18% |  |  |
| Cc1cc(C)cc(NC(=O)CCCc2nc(-c3ccccc3Cl)no2)c1 |  | inactive |  |
| CCOC(=O)C1CCN(c2nc3c(S(=O)(=O)c4ccc(CC)cc4)nnn3c3ccc(Cl)cc23)CC1 | -39.7% |  |  |
| COc1ccc(-n2c(SCC(=O)Nc3ccc(Cl)c(C)c3)nc3n[nH]c(C)c3c2=N)cc1 |  | inactive |  |
| CCOc1ccccc1CNC(=O)c1ccc(-n2c(C)cc3c2CCC(C)C3)cc1 (centres undefined) |  | inactive |  |
| COc1ccc2c(c1)c(N1CCCC1=O)c(C(=O)Nc1ccc(OC)c(Cl)c1)n2C | -20.4% |  |  |
| Cc1cc(C)cc(NS(=O)(=O)c2ccc(-c3cc(C)no3)s2)c1 | -34.8% |  |  |
| COc1ccccc1NC(=O)Cn1cnc2ccc(S(=O)(=O)N3CCC(C)CC3)cc2c1=O |  | inactive |  |
| CCOc1ccc(N(Cc2ccccc2)C(=O)c2nc(S(C)(=O)=O)ncc2Cl)cc1 | -96.5% |  |  |
| Cc1ccc(OCC(=O)Nc2ccc(Cl)c(-c3nc4ccccc4[nH]3)c2)cc1C | -22.3% |  |  |
| Cc1ccc(C(=O)Nc2c(C(=O)NC(C)(C)C)oc3ccccc23)cc1 |  | inactive |  |
| Cc1ccccc1-c1nc2scc(CCNC(=O)C(=O)Nc3ccc(F)cc3F)n2n1 | -0.325% |  |  |
| Cc1ccccc1OCCSc1nc2ccc(NC(=O)c3ccco3)cc2s1 | -22.6% |  |  |
| Cc1[nH]c2ccccc2c1C(c1ccccc1)c1cccs1 (centres undefined) | -5.12% |  |  |
| O=C(Nc1ccc2nc(SCC(=O)N3CCc4ccccc43)sc2c1)c1ccccc1F |  | inactive |  |

| Compound | activation | outcome | Potency |
| --- | --- | --- | --- |
| COc1ccc(C2(Nc3cccc(F)c3)C(=O)c3ccccc3C2=O)cc1 |  | inactive |  |
| CN1C(=O)c2ccccc2Sc2ccc(NC(=O)Cc3ccc(Cl)cc3)cc21 | -73.4% |  |  |
| CCCS(=O)(=O)N1CCC(n2c(C(F)(F)F)nc3cccnc32)CC1 |  | inactive |  |
| CCCn1c2ccccc2c2cnn(CC(=O)NCCCN3CCCCC3CC)c(=O)c21 (centres undefined) |  | inactive |  |
| CCOC(=O)c1c(NC(=O)Cc2coc3ccc(CC)cc23)sc2c1CCC2 | -14% |  |  |
| CSc1nc(-c2ccc(F)cc2)nc2c1Cc1c(CO)cnc(C)c1O2 | -3.85% |  |  |
| COc1ccc(OC)c(NC(=O)CN2CCCN(Cc3cc(C)ccc3C)S2(=O)=O)c1 |  | inactive |  |
| COc1ccc(NC(=O)CSC2=Nc3ccccc3C3=NC(CC(=O)NCc4ccccc4OC)C(=O)N23)cc1Cl (centres undefined) | -3.88% |  |  |
| Cc1ccsc1CN(C(=O)c1oc2ccc(Br)cc2c1C)C1CCS(=O)(=O)C1 (centres undefined) | -19.6% |  |  |
| CCOc1ccc(CNC(=O)C2CCCN(S(=O)(=O)N(CC)c3ccc(OCC)cc3)C2)cc1 (centres undefined) | -6.06% |  |  |
| CCC(=O)N1c2ccccc2CC1C(=O)N1CCN(c2ccccc2F)CC1 (centres undefined) |  | inactive |  |
| COc1ccc(N(C)C(=O)C2CCN(S(=O)(=O)c3cc(Br)cc4c3N(C(C)=O)CC4)CC2)cc1 | -10.4% |  |  |
| COc1cccc(NC(=O)N2CCN(C(=O)c3nsc4ccccc34)CC2)c1 |  | inactive |  |
| CC(CCCc1ccccc1)NC(=O)c1nn(-c2ccc(Cl)cc2)nc1CO (centres undefined) | -11% |  |  |
| Cn1c(COc2ccccc2C(C)(C)C)nc2ccccc21 | -14.1% |  |  |
| Cc1cccc(N2CCN(C(=O)Cn3ncc4c5ccccc5n(C)c4c3=O)CC2C)c1 (centres undefined) | -6.58% |  |  |
| CCCCN(CC)CCCNC(=O)c1nn(C)c2c1CS(=O)(=O)c1ccccc1-2 |  | inactive |  |
| COc1ccccc1N1CCN(CCCNC(=O)c2cnn(-c3ccccc3Cl)c2C2CCN(C(=O)OC(C)(C)C)CC2)CC1 |  | inactive |  |
| CCN(CC)C(=O)CSc1nc2cc3c(cc2c(=O)n1CCCC(=O)NCc1ccc2c(c1)OCO2)OCO3 | -15.7% |  |  |
| CCN1CCN(CCCNC(=O)c2cnn(-c3ccc(C)cc3C)c2C2CCN(C(=O)OC(C)(C)C)CC2)CC1 | -12.3% |  |  |

| Compound | activation | outcome | Potency |
| --- | --- | --- | --- |
| CCOC(=O)c1c(C)[nH]c(CCC(=O)NCCCN2CCN(c3cccc(Cl)c3)CC2)c1C |  | inactive |  |
| CCc1ccc(CN(Cc2ccco2)C(=O)COc2ccc(Cl)c(C)c2)cc1 |  | inactive |  |
| Cn1c(=O)[nH]c(=O)c2c1nc(NCCc1ccccc1)n2Cc1ccc(F)cc1 |  | inactive |  |
| COC(=O)c1cc(NC(=O)c2sc3ccccc3c2Cl)cc(C(=O)OC)c1 | -7.08% |  |  |
| O=S(=O)(NCC(c1ccco1)N1CCOCC1)c1cc(F)ccc1F (centres undefined) |  | inactive |  |
| CCOc1ccc(C2C(C(=O)Nc3ccc(Cl)cc3)=C(C)Nc3nc(C(F)(F)F)nn32)cc1 (centres undefined) |  | inactive |  |
| CCN(C(=O)Cn1cnc2sc(C)c(S(=O)(=O)N3CCN(c4ncccn4)CC3)c2c1=O)c1ccccc1F | -22.9% |  |  |
| CCCN1CCN(CCCNC(=O)Cn2nc(CC)n3c(cc4occc43)c2=O)CC1 | 11.6% |  |  |
| NS(=O)(=O)c1ccc(CCNC(=O)CCCn2c(SCC(=O)N3CCCC3)nc3ccsc3c2=O)cc1 |  |  | 21.6 µM (active) |
| Cc1ccc(-c2cnc(NCc3ccc(C(C)C)cc3)n2C)cc1 | -25.2% |  |  |
| COc1cccc(-c2n[nH]c3c2C(c2cccc(O)c2)N(C)C3=O)c1 (centres undefined) | -24.7% |  |  |
| Cc1ccc(Cn2c(C)c3cnn(CC(=O)NCc4ccccc4)c(=O)c3c2C)cc1 |  | inactive |  |
| CCc1ccc(NC(=O)CCS(=O)(=O)c2cc3c(cc2Cl)NC(=O)CO3)cc1 |  | inactive |  |
| Cc1cccc(N2CCN(c3ccc(C(=O)O)cc3NC(=O)c3ccccc3F)CC2C)c1 (centres undefined) | -4.85% |  |  |
| COc1ccccc1C(=O)Nc1c(C(=O)N(C)Cc2ccccc2)sc2nc(C)c(Cl)c(C)c12 | -3.73% |  |  |
| CCc1nn(CC(=O)N2CCN(c3ccc(Cl)cc3)CC2)c(=O)c2cc3occc3n12 | -30.1% |  |  |
| Cc1ccc(SCC(=O)Nc2ccc3oc(-c4ccccc4F)nc3c2)cc1 | -7.35% |  |  |
| COC(=O)c1ccccc1NC(=O)c1ccc2c(=O)n3c(nc2c1)CCCCC3 |  | inactive |  |
| Cc1ccc(CNC(=O)CCc2c(C)nc3nc(CNC(=O)OC(C)(C)C)nn3c2C)cc1 |  | inactive |  |
